From PubChem BioAssay (EPA / NIEHS)
Records with an inconclusive call do not appear. The source made the active and inactive calls. The calls were made as follows, unless noted: active = hit-call score of the fitted dose curve at least 0.9, where 1 is the maximum; inconclusive = response in the unintended direction; inactive = score below 0.9.

target: PGR (gene 5241) (UniProt P06401); assay: TOX21_PR_LUC_Followup_Antagonist: Tox21 HEK293 Progesterone Receptor (PR) Antagonism Luciferase Follow-Up Assay (AID 2283938);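 also: curve fitted upward as signal gain over DMSO baseline despite antagonist label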
From the text: TOX21_PR_LUC_Followup is a secondary assay for specificity for the TOX21_PR_BLA_Agonist assay. To differentiate true PR agonists from cytotoxic substances, this follow up assay is multiplexed with a cell viability assay.TOX21_PR_LUC_Followup_Antagonist is one of one assay component(s) measured or calculated from the TOX21_PR_LUC_Followup assay. It is designed to make measurements of luciferase induction, a form of inducible reporter, as detected with bioluminescence signals by CellTiter-Glo Luciferase-coupled ATP quantitation technologyData from the assay component TOX21_PR_LUC_Followup_Antagonist was analyzed into 1 assay endpoint. This assay endpoint, TOX21_PR_LUC_Followup_Antagonist, was analyzed in the positive analysis fitting direction relative to DMSO as the negative control and baseline of activity. Using a type of inducible reporter, gain-of-signal activity can be used to understand changes in the reporter gene as they relate to the gene NR3C3. Furthermore, this assay endpoint can be referred to as a primary readout, because the performed assay has only produced 1 assay endpoint. To generalize the intended target to other relatable targets, this assay endpoint is annotated to the nuclear receptor target family, where the subfamily is steroidal.
Quality Control Precautions: Maintain cells below 85-90% confluence in culture medium. For assay purpose, the cells should be cultured in assay medium with 10% charcoal stripped FBS for 5 days with alternate day medium changed to fresh medium. Especially while in assay culture, the cells should not reach more than 85% confluence as they would become harder to detach if they reach over confluence.Assay Protocol: HEK293-PR-A-luc cells were dispensed at 3,000 cells/5 uL/well of culture medium into white wall/solid-bottom 1536-well plates using a Multidrop Combi (ThermoFisher Scientific, Waltham, MA) dispenser. After the assay plates were incubated at 37C and […] for 5 h, 23 nL of compounds dissolved in DMSO, positive controls or DMSO only was transferred to the assay plate by a Pintool station (Kalypsys, San Diego, CA). The plates were incubated at 37C and […] for 16 h. Then 4 uL of ONE-Glo reagent (Promega, Madison, WI) was added to each plate using a BioRAPTR Flying Reagent Dispenser (FRD) workstation (Beckman Coulter, Indianapolis, IN, USA) and luminescence was quantified on a ViewLux (PerkinElmer, Shelton, CT) plate reader after 30 min incubation at room temperature.

Chain of PGR (gene 5241) (P06401 whole entry, looked up): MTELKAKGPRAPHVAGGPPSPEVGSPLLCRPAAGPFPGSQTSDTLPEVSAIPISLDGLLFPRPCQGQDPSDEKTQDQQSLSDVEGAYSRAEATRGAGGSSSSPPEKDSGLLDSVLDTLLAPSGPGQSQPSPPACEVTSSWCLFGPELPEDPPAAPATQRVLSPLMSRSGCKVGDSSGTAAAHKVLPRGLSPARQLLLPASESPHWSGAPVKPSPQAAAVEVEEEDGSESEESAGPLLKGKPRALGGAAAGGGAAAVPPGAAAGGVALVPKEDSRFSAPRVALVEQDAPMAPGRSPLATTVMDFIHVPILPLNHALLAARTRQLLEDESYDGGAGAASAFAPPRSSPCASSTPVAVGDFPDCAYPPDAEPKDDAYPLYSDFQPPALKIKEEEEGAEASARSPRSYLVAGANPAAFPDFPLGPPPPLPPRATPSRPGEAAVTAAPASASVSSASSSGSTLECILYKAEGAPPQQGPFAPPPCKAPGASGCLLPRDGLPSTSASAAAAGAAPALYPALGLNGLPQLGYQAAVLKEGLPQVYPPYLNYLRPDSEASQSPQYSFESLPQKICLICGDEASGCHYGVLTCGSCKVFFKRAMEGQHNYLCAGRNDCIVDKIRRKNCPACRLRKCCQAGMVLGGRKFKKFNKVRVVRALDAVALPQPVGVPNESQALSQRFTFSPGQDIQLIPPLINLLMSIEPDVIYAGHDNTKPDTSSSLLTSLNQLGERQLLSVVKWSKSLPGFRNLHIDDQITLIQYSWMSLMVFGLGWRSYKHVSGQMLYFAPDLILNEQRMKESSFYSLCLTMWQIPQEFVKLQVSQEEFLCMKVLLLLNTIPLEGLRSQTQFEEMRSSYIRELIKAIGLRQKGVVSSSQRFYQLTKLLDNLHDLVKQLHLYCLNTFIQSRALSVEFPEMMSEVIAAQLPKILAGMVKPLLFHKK

**Q.** Which AC50 does the source give for `CCOC(=O)C(C#N)=C(c1ccccc1)c1ccccc1` here?
**A.** 23 µM (active)

**Q.** With `N#Cc1ccc(CC(=O)c2cccc(C(F)(F)F)c2)cc1` as the compound, how does the AC50 read?
**A.** 32 µM (active)

**Q.** For `C=C1CC[C@H](O)C/C1=C/C=C1\CCC[C@]2(C)[C@@H]([C@H](C)/C=C/[C@H](C)C(C)C)CC[C@@H]12`, which outcome is on record?
**A.** inactive

**Q.** Which AC50 does the source give for `CCCOC(=O)c1c(Cl)c(Cl)c(Cl)c(Cl)c1C(=O)OCCC` here?
**A.** 21.2 µM (active)

**Q.** With `Clc1ccc(C(c2ccccc2Cl)C(Cl)Cl)cc1` (stereo unspecified) as the compound, how does the AC50 read?
**A.** 13.1 µM (active)

**Q.** For `O=C(Nc1ccc2c(c1)Cc1ccccc1-2)C(F)(F)F`, which AC50 is on record?
**A.** 62.9 µM (active)

target: Thyroid hormone receptor alpha (Rattus norvegicus) + Thyroid hormone receptor beta (Rattus norvegicus) (UniProt P18113+P63059); assay: TOX21_TR_LUC_GH3_Agonist_Followup: Tox21 GH3 Thyroid Hormone Receptor Agonism Luciferase Follow-Up Assay (AID 2283939)
Method in brief: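 Rat GH3 cells (1,500/well) in serum-free assay medium, treated with 15-point series, 92 uM to 5 nM final, for 24 h at 37C. Luciferase via ONE-Glo luminescence; gain of signal fitted against DMSO, T3 positive control.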

Chain of Thyroid hormone receptor alpha (Rattus norvegicus) + Thyroid hormone receptor beta (Rattus norvegicus) (P63059 whole entry, looked up): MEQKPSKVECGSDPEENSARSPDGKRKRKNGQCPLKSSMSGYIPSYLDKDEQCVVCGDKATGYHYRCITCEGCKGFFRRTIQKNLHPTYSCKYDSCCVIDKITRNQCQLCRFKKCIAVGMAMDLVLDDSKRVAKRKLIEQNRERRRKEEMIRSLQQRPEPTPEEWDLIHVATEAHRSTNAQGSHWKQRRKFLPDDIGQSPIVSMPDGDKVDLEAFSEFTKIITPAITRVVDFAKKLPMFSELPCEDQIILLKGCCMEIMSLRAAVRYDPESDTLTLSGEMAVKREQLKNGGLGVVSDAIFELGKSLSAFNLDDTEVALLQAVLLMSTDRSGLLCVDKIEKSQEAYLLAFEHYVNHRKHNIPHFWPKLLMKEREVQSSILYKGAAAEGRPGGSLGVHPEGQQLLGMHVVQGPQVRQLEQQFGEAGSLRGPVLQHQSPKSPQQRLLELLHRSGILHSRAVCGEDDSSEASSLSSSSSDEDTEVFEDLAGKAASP
Chain of Thyroid hormone receptor alpha (Rattus norvegicus) + Thyroid hormone receptor beta (Rattus norvegicus) (P18113 whole entry, looked up): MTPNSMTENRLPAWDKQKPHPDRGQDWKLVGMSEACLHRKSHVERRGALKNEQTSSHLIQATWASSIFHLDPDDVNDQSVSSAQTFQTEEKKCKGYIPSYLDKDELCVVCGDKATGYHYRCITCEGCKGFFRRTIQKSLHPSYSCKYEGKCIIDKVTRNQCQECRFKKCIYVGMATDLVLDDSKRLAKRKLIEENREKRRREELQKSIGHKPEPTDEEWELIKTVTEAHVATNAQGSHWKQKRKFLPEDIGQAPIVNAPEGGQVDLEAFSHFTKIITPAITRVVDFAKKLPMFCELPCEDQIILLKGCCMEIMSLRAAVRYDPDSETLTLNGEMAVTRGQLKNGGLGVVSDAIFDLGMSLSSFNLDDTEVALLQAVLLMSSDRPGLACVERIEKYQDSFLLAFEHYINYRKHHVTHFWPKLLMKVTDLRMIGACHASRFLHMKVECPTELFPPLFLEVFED

**Q.** For `C[C@H](CCC(=O)NCC(=O)O)[C@H]1CC[C@H]2[C@@H]3[C@H](O)C[C@@H]4C[C@H](O)CC[C@]4(C)[C@H]3C[C@H](O)[C@]12C`, which outcome is on record?
**A.** inactive

**Q.** Which outcome does the source give for `Cc1cc(C)nc(NS(=O)(=O)c2ccc(N)cc2)n1` here?
**A.** inactive

**Q.** For `OCCCCC(O)CO` (stereo unspecified), which outcome is on record?
**A.** inactive

**Q.** Which outcome does the source give for `O=Cc1ccccc1S(=O)(=O)O` here?
**A.** inactive

test system: not listed separately; assay: TOX21_PR_LUC_Followup_Antagonist_viability: Viability Assessment in the Tox21 HEK293 Progesterone Receptor (PR) Antagonism Luciferase Follow-Up Assay (AID 2283940)
Method in brief: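 HEK293-PR-A-luc cells kept in charcoal-stripped FBS medium were plated 5 h before compound addition, then exposed 16 h at 37C; viability read as cellular ATP by luciferase luminescence, loss of signal indicating cytotoxicity.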

**Q.** With `CCOC(=O)C(C#N)=C(c1ccccc1)c1ccccc1` as the compound, how does the outcome read?
**A.** inactive

**Q.** Which outcome does the source give for `N#Cc1ccc(CC(=O)c2cccc(C(F)(F)F)c2)cc1` here?
**A.** inactive

**Q.** For `C=C1CC[C@H](O)C/C1=C/C=C1\CCC[C@]2(C)[C@@H]([C@H](C)/C=C/[C@H](C)C(C)C)CC[C@@H]12`, which outcome is on record?
**A.** inactive

**Q.** For `CCCOC(=O)c1c(Cl)c(Cl)c(Cl)c(Cl)c1C(=O)OCCC`, which outcome is on record?
**A.** inactive

**Q.** Which outcome does the source give for `O=c1c(O)c(-c2ccc(O)cc2)oc2cc(O)cc(O)c12` here?
**A.** inactive

**Q.** Which outcome does the source give for `O=C(Nc1ccc2c(c1)Cc1ccccc1-2)C(F)(F)F` here?
**A.** inactive

test system: not listed separately; assay: TOX21_PR_LUC_Followup_Agonist_viability: Viability Assessment in the Tox21 HEK293 Progesterone Receptor (PR) Agonism Luciferase Follow-Up Assay (AID 2283941);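 also: loss of signal means cytotoxicity so actives lower viability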
Method in brief: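 HEK293-PR-A-luc cells, kept in 10% charcoal-stripped FBS medium, were treated with compounds for 16 h at 37C. Viability read as cellular ATP by luciferase-coupled luminescence; loss of signal indicates cytotoxicity.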

**Q.** With `CCOC(=O)C(C#N)=C(c1ccccc1)c1ccccc1` as the compound, how does the outcome read?
**A.** inactive

**Q.** For `N#Cc1ccc(CC(=O)c2cccc(C(F)(F)F)c2)cc1`, which outcome is on record?
**A.** inactive

**Q.** Which outcome does the source give for `CCCOC(=O)c1c(Cl)c(Cl)c(Cl)c(Cl)c1C(=O)OCCC` here?
**A.** inactive

**Q.** With `O=c1c(O)c(-c2ccc(O)cc2)oc2cc(O)cc(O)c12` as the compound, how does the outcome read?
**A.** inactive

**Q.** For `O=C(Nc1ccc2c(c1)Cc1ccccc1-2)C(F)(F)F`, which outcome is on record?
**A.** inactive

target: THRA (gene 7067) (UniProt P10827); assay: TOX21_TRA_COA_Agonist_Followup_ratio: Tox21 Thyroid Hormone Receptor alpha Agonism through Coactivator Recruitment Follow-Up Assay, Ratio (AID 2283948; active = hit-call score of the fitted dose curve at least 0.9, where 1 is the maximum; inactive = score below 0.9)
From the text: TOX21_TRa_COA_Agonist_Followup is a secondary assay for specificity for the TOX21_TR_GH3_LUC_Agonist assay. The LanthaScreen TR-FRET TR coactivator assay kits were used to determine TR activity in a cell-free functional assay. A time-resolved fluorescence resonance energy transfer (TR-FRET) signal was indicative of coactivator (SRC-2) recruitment.TOX21_TRA_COA_Agonist_Followup_ratio is assay component calculated in the TOX21_TRA_COA_Agonist_Followup assay. The TR-FRET ratio of acceptor emission (ch2) to donor emission (ch1) is indicative of the resonance energy transfer to the fluorescein tag on the coactivator peptide following recruitment to the receptor.Data from the assay component TOX21_TRA_COA_Agonist_Followup_ratio was analyzed into 1 assay endpoint. This assay endpoint, TOX21_TRA_COA_Agonist_Followup_ratio, was analyzed in the positive analysis fitting direction relative to DMSO as the negative control and baseline of activity. Using a type of inducible reporter, gain-of-signal activity can be used to understand changes in the reporter gene as they relate to the gene THRA. Furthermore, this assay endpoint can be referred to as a primary readout, because this assay has produced multiple assay endpoints and this ratio serves a reporter gene function to understand target activity. To generalize the intended target to other relatable targets, this assay endpoint is annotated to the nuclear receptor intended target family, where the subfamily is non-steroidal.
Cell Media Required: Growth (90% DMEM/F-12, 10% Fetal Bovine Calf Serum, 100U/ml Penicillin, 100 ug/ml Streptomycin), Assay (10ng/mL sodium selenite, 10 ug/mL humanapo-transferrin, 10 uM ethanolamine, 10 ug/mL insulin, 500 ug/mL bovine serum albumin (BSA))Assay Protocol: 4 uL mixture of the receptor LBDs expressed as glutathione S-transferase (GST) fusion proteins (2.5 nM for TRa and 5.0 nM for TRb) and BSA (0.10%; Sigma-Aldrich) were incubated with 23 nL of control or test compound. A time-resolved fluorescence resonance energy transfer(TR-FRET) signal was indicative of coactivator recruitment using a 2 uL mixture of fluoresce in-labeled SRC-2 peptide (200 nM) and terbium-labeled anti-GST antibody (2nM), which transferred resonance energy to the fluorescein tag on the coactivator peptide following recruitment to the receptor. Fluorescence emission ratios (520:495 nm) were collected by an Envision plate reader (excitation at 340 nm and emissions at 495 and 520 nm), and the measured values were normalized to 0% activity using DMSO-only wells and 100 activity using T3 control wells.

Chain of THRA (gene 7067) (P10827 whole entry, looked up): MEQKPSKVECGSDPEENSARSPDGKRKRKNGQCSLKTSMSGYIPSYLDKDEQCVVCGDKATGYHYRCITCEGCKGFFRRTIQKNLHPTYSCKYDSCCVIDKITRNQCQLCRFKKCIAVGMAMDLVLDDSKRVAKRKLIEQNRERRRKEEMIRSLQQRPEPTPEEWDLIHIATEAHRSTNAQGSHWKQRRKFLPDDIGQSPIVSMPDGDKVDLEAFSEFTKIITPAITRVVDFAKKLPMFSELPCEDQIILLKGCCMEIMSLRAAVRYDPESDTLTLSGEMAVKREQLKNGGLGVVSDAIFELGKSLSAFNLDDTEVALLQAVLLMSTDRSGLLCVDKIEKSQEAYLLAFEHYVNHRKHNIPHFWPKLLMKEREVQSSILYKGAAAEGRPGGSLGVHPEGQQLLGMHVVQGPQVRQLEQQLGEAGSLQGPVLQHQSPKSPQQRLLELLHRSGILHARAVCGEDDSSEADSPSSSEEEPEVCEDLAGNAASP

**Q.** Which outcome does the source give for `CC(=O)Nc1ccc(C(=O)CCl)cc1` here?
**A.** inactive

**Q.** For `C[C@H](CCC(=O)NCC(=O)O)[C@H]1CC[C@H]2[C@@H]3[C@H](O)C[C@@H]4C[C@H](O)CC[C@]4(C)[C@H]3C[C@H](O)[C@]12C`, which outcome is on record?
**A.** inactive

**Q.** Which outcome does the source give for `Cc1cc(C)nc(NS(=O)(=O)c2ccc(N)cc2)n1` here?
**A.** inactive

**Q.** Which outcome does the source give for `OCCCCC(O)CO` (stereo unspecified) here?
**A.** inactive

**Q.** With `O=Cc1ccccc1S(=O)(=O)O` as the compound, how does the outcome read?
**A.** inactive
